According to PubChem BioAssay AID1159580 (chemical genetic matrix, 2015):
About 2,000 (36%) of roughly 5,500 compounds were called active. Another 18% or so got no clear call; they are omitted. Some of the results follow. A number with no mark means an inactive call. No stated cut-off is given here; in the data, active means normalized growth mostly below about 0.91 (no sharp cut-off); inconclusive means no clear call, values can overlap the other calls; inactive means mostly above about 0.92.

Test: chemical genetic growth profiling, strain panel (AID 1159580);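 further: tested at 20 µM; growth read once vehicle control cultures reached saturation at 30 °C; 1 = growth at the plate median or of vehicle wells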
Conditions: growth OD
[1] = S. cerevisiae deletion strains, locus YAL013W, strain DEP1, stronger effect = lower value
[2] = S. cerevisiae deletion strains, locus YBR229C, strain ROT2, stronger effect = lower value
[3] = S. cerevisiae deletion strains, locus YDL101C, strain DUN1, stronger effect = lower value
[4] = S. cerevisiae deletion strains, locus YDL134C, strain PPH21, stronger effect = lower value
[5] = S. cerevisiae deletion strains, locus YDR150W, strain NUM1, stronger effect = lower value
[6] = S. cerevisiae deletion strains, locus YEL061C, strain CIN8, stronger effect = lower value
[7] = S. cerevisiae deletion strains, locus YGR078C, strain PAC10, stronger effect = lower value
[8] = S. cerevisiae deletion strains, locus YHR030C, strain SLT2, stronger effect = lower value
[9] = S. cerevisiae deletion strains, locus YHR087W, strain rtc3, stronger effect = lower value
[10] = S. cerevisiae deletion strains, locus YJR043C, strain POL32, stronger effect = lower value
[11] = S. cerevisiae deletion strains, locus YJR075W, strain HOC1, stronger effect = lower value
[12] = S. cerevisiae deletion strains, locus YLR039C, strain RIC1, stronger effect = lower value
[13] = S. cerevisiae deletion strains, locus YLR058C, strain SHM2 (second series), stronger effect = lower value
[14] = S. cerevisiae deletion strains, locus YLR085C, strain ARP6, stronger effect = lower value
[15] = S. cerevisiae deletion strains, locus YLR262C, strain YPT6, stronger effect = lower value
[16] = S. cerevisiae deletion strains, locus YML094W, strain GIM5, stronger effect = lower value
[17] = S. cerevisiae deletion strains, locus YMR219W, strain ESC1, stronger effect = lower value
[18] = S. cerevisiae deletion strains, locus YMR263W, strain SAP30, stronger effect = lower value
[19] = S. cerevisiae deletion strains, locus YNL128W, strain TEP1, stronger effect = lower value
[20] = S. cerevisiae deletion strains, locus YNL153C, strain GIM3, stronger effect = lower value
[21] = S. cerevisiae deletion strains, locus YNL298W, strain CLA4 (second series), stronger effect = lower value
[22] = S. cerevisiae deletion strains, locus YNL322C, strain KRE1, stronger effect = lower value
[23] = S. cerevisiae deletion strains, locus YNR030W, strain Alg12, stronger effect = lower value
[24] = S. cerevisiae deletion strains, locus YPL055C, strain LGE1, stronger effect = lower value
[25] = S. cerevisiae deletion strains, locus YPL241C, strain CIN2, stronger effect = lower value
[26] = S. cerevisiae deletion strains, locus YPR135W, strain CTF4, stronger effect = lower value
[27] = S. cerevisiae deletion strains, locus YMR307W, strain GAS1, stronger effect = lower value

For `COc1ccc(N=Cc2ccccc2O)cc1`, the normalized growth [1] was 0.993, the normalized growth [2] was 0.99 and the normalized growth [3] was 0.991. It also gave a normalized growth [4] of 1.01, a normalized growth [5] of 0.952 and a normalized growth [6] of 0.991. It also gave a normalized growth [7] of 0.995, a normalized growth [8] of 0.879 and a normalized growth [9] of 0.969. It also gave a normalized growth [10] of 0.956, a normalized growth [11] of 0.967 and a normalized growth [12] of 0.841. For the same compound, the normalized growth [13] was 0.988, the normalized growth [14] was 0.999 and the normalized growth [15] was 0.813 (active). The normalized growth [16] was 0.978, the normalized growth [17] was 0.976 and the normalized growth [18] was 0.963. It also gave a normalized growth [19] of 0.986, a normalized growth [20] of 1.01 and a normalized growth [21] of 0.975. For the same compound, the normalized growth [22] was 0.985, the normalized growth [23] was 0.973 and the normalized growth (S. cerevisiae deletion strains, locus YOL006C, strain TOP1, stronger effect = lower value) was 0.819. It also gave a normalized growth [24] of 0.912, a normalized growth [25] of 0.977 and a normalized growth [26] of 0.86. The normalized growth (S. cerevisiae strains, strain wild type, stronger effect = lower value) was 0.977.
In the case of `COc1ccc(C=Nc2ccc(O)cc2)cc1`, the normalized growth [1] is reported as 0.999, the normalized growth [2] is reported as 1.01 and the normalized growth (S. cerevisiae deletion strains, locus YCL061C, strain MRC1, stronger effect = lower value) is reported as 0.979. For the same compound, the normalized growth [3] was 1.03, the normalized growth [4] was 1.03 and the normalized growth [5] was 0.975. It also gave a normalized growth [6] of 1.05, a normalized growth [7] of 0.996 and a normalized growth [8] of 1.04. It also gave a normalized growth [9] of 0.998, a normalized growth [10] of 0.99 and a normalized growth [11] of 1.04. The normalized growth (S. cerevisiae deletion strains, locus YKL190W, strain CNB1, stronger effect = lower value) was 1.02, the normalized growth [12] was 0.936 and the normalized growth [13] was 1.02. It also gave a normalized growth [14] of 1.03, a normalized growth [15] of 0.931 and a normalized growth [16] of 1.01. It also gave a normalized growth [17] of 0.996, a normalized growth [18] of 1.02 and a normalized growth [27] of 1.15. For the same compound, the normalized growth [19] was 1.02, the normalized growth [20] was 1.01 and the normalized growth [21] was 1.04. It also gave a normalized growth [22] of 0.994, a normalized growth [23] of 1.01 and a normalized growth [24] of 1.04. For the same compound, the normalized growth [25] was 0.987 and the normalized growth [26] was 0.995.
For `CCCN(CCC)CCc1c[nH]c2ccc(C(N)=O)cc12`, the normalized growth (S. cerevisiae deletion strains, locus YAL040C, strain CLN3, stronger effect = lower value) was 1.07, the normalized growth (S. cerevisiae deletion strains, locus YCL061C, strain MRC1 (second series), stronger effect = lower value) was 0.996 and the normalized growth (S. cerevisiae deletion strains, locus YDR363W, strain ESC2, stronger effect = lower value) was 0.981. The normalized growth (S. cerevisiae deletion strains, locus YER002W, strain NOP16, stronger effect = lower value) was 0.991, the normalized growth [18] was 0.988 and the normalized growth [27] was 1. The normalized growth (S. cerevisiae deletion strains, locus YNL175C, strain NOP13, stronger effect = lower value) was 1.05, the normalized growth (S. cerevisiae deletion strains, locus YNL197C, strain WHI3, stronger effect = lower value) was 1.02 and the normalized growth (S. cerevisiae deletion strains, locus YNL224C, strain SQS1, stronger effect = lower value) was 0.994. The normalized growth [22] was 0.95, the normalized growth (S. cerevisiae deletion strains, locus YOR083W, strain WHI5 (second series), stronger effect = lower value) was 1.01 and the normalized growth [25] was 0.988.
